Data: PubChem BioAssay (NCATS)
Results filed as inconclusive are left out. Entries that show only a call come without a potency. Calls of active or inactive are those of the source. The call rests on the fitted dose curve; in most records, active means well fitted inhibition curve with a large enough effect; inconclusive means small, poorly fitted or top-dose-only effect; inactive means flat fitted curve, though single readings scatter.

Legend:
[1] = system: Zika virus NS2B-NS3 protease (linked construct); test: Confirmatory screen NINDS AMC qHTS for Zika virus inhibitors (AID 1347152); further: nearly all actives have a fitted effect of over 70% in size; further: potency means the concentration at half of the fitted maximal effect
In short: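 Linked NS2B-NS3 protease, 1 nM, in 10 mM Tris-HCl pH 8.0, 0.01% Tween 20; compounds preincubated 15 min at room temperature. Nle-KRR-AMC 10 microM (Km 18.3 µM); 15-min fluorescence change (340/450 nm) fitted to 4-parameter Hill.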

[2] = P-glycoprotein substrates identified in KB-8-5-11 adenocarcinoma cell line, qHTS therapeutic library screen (AID 1346987); further: nearly all actives have a fitted effect of over 65% in size
In short: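 Luminescence from CellTiter-Glo, read 5 min after addition, quantified survival of KB-8-5-11 (P-gp-overexpressing) cells exposed to compounds for 72 h. AC50 was derived from concentration-response curves.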

Row | SMILES | Potency [1] | Potency [2]
1 | Cc1ccc([C@@H]2CC=C(C(=O)O)[C@H](c3ccc(C(C)(C)C)cc3)N2S(=O)(=O)c2ccc(C)cc2)cc1 | 15.6 µM (active) | –
2 | C=C1C2CCC3CC2(CC(O)C2(O)C1CC(OC1OC(CO)C(O)C(O)C1O)C2(C)C)CC3(C)O (stereo not given) | inactive | inactive
3 | C/C(=C\CC/C(C)=C/CC[C@]1(C)CCc2cc(O)cc(C)c2O1)CC/C=C(\C)C(=O)O | 19.2 µM (active) | inactive
4 | C=C1CCC2C(C)(C)CCC[C@]2(C)[C@H]1CC/C(C)=C/C(=O)O (stereo not given in full) | 44.1 µM (active) | inactive
5 | COc1cc(Nc2nc3ccccc3nc2NS(=O)(=O)c2cccc(NC(=O)c3ccc(C)c(OC)c3)c2)cc(OC)c1 | 13.9 µM (active) | –
6 | Cc1cc(C)c2nc(-c3ccccn3)cc(C(=O)Nc3ccc(S(=O)(=O)Nc4onc(C)c4C)cc3)c2c1 | 22.1 µM (active) | inactive
